# Shown are actives, neighbours in structure and some others; about 7.6% of the full set was active somewhere.
# KCNH2 3.1 block = KCNH2 3.1 (human) potassium channel inhibition; U2OS KCNH2 3.1, thallium flux FluxOr; active compounds read low; activity change, % (tested at about 1.8 µM); 340,000 tested, 0.95% active;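 active = maximum activity change below -70%; inconclusive = maximum activity change from -70% to -50%; inactive = maximum activity change above -50%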;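 note: thallium influx rate constant from kinetic fluorescence after stimulation buffer; % is set by controls: 0 for no effect and ±100 for the full control effect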
#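 Steps: virus added to U2OS suspension (4 h, RT, dark); medium with 10% FBS added, cells plated, 37 C overnight; FluxOr/Red40 loading buffer 45 min RT; stimulation buffer, 2 min kinetic read; rate constant normalized.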
# SW480 rerep = inducers of DNA re-replication in SW480 colon cancer cells; 340,000 tested, 1.8% active; SW480 DNA re-replication, Hoechst DNA content imaging, 48 h; AID 624297; Potency, µM (top dose mostly 46.1 µM), without a hit: at the top dose re-replication activation, usual class: activators; note: potency is the fitted concentration of half-maximal effect; % of control where 0% means no effect; nearly all actives have a fitted effect of over 55% in size
#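 Image-based read-out: total Hoechst fluorescence of nuclei (405 nm excitation, 500-530 nm emission), with hits raising the fraction of high-intensity nuclei. SW480 colon cells incubated 48 hr with compounds at 37 C.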
# MCF10A rerep = inducers of DNA re-replication in MCF 10A breast cells | MCF 10A DNA re-replication, Hoechst nuclear intensity, 48 h | Potency, µM (titrated, usually from 46.1 µM), without a hit: at the top dose activity, positive = re-replication, hits mostly activators | 350,000 tested, 2.9% active | AID 624296; note: potency is the fitted concentration of half-maximal effect; % of control where 0% means no effect; nearly all actives have a fitted effect of over 50% in size
# KB-V1 cytotox = kills drug-selected multidrug resistant KB-V1 cells; KB-V1 MDR cells viability, CellTiter-Glo, 72 h; Potency, µM (series often up to 46.1 µM), usual class: cytotoxic; 400,000 tested, 3.4% active; AID 1347076; note: potency is the fitted concentration of half-maximal effect; % is set by controls: 0 for no effect and ±100 for the full control effect; nearly all actives have a fitted effect of over 60% in size
#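 KB-V1, DMEM (no phenol red) + 10% FBS; cpd pin-transferred, titration series; 72 h, 37 degrees C; CellTiter-Glo, luminescence. Data normalized, curve-fit.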
# hERG WT inh = inhibitors of human wildtype KCNH2 potassium channel | AID 720551 | activity change, % at 1.84 µM | U2OS, BacMam KCNH2, thallium flux FluxOr; active compounds read low | 340,000 tested, 0.37% active | Q12809;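 active = maximum activity change below -70%; inconclusive = maximum activity change between -70% and -50%; inactive = maximum activity change above -50%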; note: % is set by controls: 0 for no effect and ±100 for the full control effect
# Target sequence (Q12809 whole entry, looked up): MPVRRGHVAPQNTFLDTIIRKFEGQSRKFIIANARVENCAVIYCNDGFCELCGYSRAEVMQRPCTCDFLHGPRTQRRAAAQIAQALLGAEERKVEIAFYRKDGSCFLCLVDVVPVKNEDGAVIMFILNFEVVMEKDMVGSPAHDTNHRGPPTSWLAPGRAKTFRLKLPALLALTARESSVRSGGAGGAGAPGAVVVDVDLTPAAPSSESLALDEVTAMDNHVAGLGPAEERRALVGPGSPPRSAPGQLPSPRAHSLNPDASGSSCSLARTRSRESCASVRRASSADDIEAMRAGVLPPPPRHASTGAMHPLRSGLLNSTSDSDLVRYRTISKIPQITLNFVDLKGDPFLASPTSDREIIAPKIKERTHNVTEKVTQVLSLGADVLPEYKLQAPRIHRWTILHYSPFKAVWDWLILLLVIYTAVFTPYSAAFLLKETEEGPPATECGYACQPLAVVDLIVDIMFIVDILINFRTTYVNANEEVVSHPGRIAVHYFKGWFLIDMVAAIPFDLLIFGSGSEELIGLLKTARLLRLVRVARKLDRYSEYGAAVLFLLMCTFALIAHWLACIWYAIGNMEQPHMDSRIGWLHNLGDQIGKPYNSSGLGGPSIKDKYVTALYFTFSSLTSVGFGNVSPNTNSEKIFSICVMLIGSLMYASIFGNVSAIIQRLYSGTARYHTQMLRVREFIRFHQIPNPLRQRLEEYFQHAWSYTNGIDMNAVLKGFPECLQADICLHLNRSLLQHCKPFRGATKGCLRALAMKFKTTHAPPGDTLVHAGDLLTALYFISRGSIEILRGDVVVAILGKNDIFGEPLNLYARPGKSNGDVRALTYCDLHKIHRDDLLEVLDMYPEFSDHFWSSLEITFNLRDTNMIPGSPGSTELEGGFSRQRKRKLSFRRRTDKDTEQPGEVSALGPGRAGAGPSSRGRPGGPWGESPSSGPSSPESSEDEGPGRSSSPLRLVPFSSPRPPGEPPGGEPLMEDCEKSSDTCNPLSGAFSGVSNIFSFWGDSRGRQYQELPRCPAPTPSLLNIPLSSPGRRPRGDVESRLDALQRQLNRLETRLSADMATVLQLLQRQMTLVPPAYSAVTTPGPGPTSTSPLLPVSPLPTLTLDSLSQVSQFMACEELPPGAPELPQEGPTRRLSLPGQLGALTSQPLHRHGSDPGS
#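 U2OS cells transduced with wild-type KCNH2 virus are loaded with FluxOr dye for 45 min, and thallium flux is measured in kinetic reads before and after stimulation buffer. Rate constants are normalized to DMSO controls.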
# KB-3-1 cytotox = KB-3-1 parental cell cytotoxicity; Potency, µM (doses to about 46.1 µM), usual class: cytotoxic; 400,000 tested, 1.4% active; AID 1347075; KB-3-1 viability, CellTiter-Glo ATP luminescence, 72 h; note: potency is the fitted concentration of half-maximal effect; % is set by controls: 0 for no effect and ±100 for the full control effect; nearly all actives have a fitted effect of over 60% in size
#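 KB-3-1 cells, DMEM (no phenol red) + 10% FBS; compound by pin transfer, 72 h, 37 °C. Readout: CellTiter-Glo luminescence after 10 min. Data normalized, curve-fitted.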
# The depositor's hits bear a star; i = inactive; ? = inconclusive; . = not tested or not shown; ! = not active in a repeat; [ ] = another dose, or the depositor's remark. Unless noted, calls come from the whole dose curve; as a rule, active = well fitted curve in the direction sought with a large enough effect; inconclusive = small, poorly fitted or top-dose-only effect, or another doubt; inactive = no such curve, though single readings can be large; an effect the other way counts as inactive or inconclusive.
SMILES,KCNH2 3.1 block,SW480 rerep,MCF10A rerep,KB-V1 cytotox,hERG WT inh,KB-3-1 cytotox
COc1ccc(C(C)C)cc1S(=O)(=O)N1CCC(C(=O)NCC2CCCO2)CC1 (stereo not drawn),17.8,-1.1%,0.1%,i,2.6,i
CCN1CCN(S(=O)(=O)c2ccc(C(C)(C)C)cc2)CC1,-6.6,23.1µM*,?,i,1.2,i
N#Cc1cnn(-c2cccc(Cl)c2)c1N,-86.4*,-7.4%,-3.2%,i,-4.5,i
COc1ccccc1Cn1c(C)nc2ccccc21,-0.1,-2.1%,6.8%,?,-6.7,i
CCOC(=O)c1cnc(-n2cc(C)cn2)nc1Nc1ccccc1OC,11.1,10.3%,18.1%,1.84µM*,-3.4,?
C/C(=N\NC(=O)c1nnn(-c2nonc2N)c1-c1ccc2c(c1)OCO2)c1cccs1,3.7,20.4%,13.5%,?,0.6,i
O=c1c2ccccc2sn1-c1nccs1,-11.4,?,16.4µM*,i,4.6,i
Cc1ccc(S(=O)(=O)Nc2ccccc2C(=O)N2CCOCC2)cc1,-2.1,-3.1%,2.1%,i,-10.6,?
Cc1oc(C(C)(C)C)cc1C(=O)Nc1ccc(N2CCOCC2)cc1,4.2,-0.7%,0.3%,i,1.1,i
N#Cc1ccccc1OC1=NS(=O)(=O)c2ccccc21,.,.,.,i,.,i
COc1ccc(CN(C)CCCn2ccc(NC(=O)OCc3ccccc3)nc2=O)cc1OC,-7.9,.,.,i,20.1,i
Cc1ccc(Cl)cc1NC(=O)C1CCCCC1C(=O)O (stereo not drawn),-2.7,2.3%,0.0%,i,?,i
CCOC(=O)c1cc(-c2ccccc2)n(CCCC(=O)Nc2ccc(C(C)C)cc2)c1C,.,.,.,?,.,i
Cc1cc2cc(C(c3nnnn3C(C)(C)C)N(Cc3ccco3)CC3CCCO3)c(=O)[nH]c2cc1C (stereo not drawn),1.4,1.6%,-4.2%,?,-0.1,?
Cc1ccc(Nc2cc(C)nc3ncnn23)c(Cl)c1,1.6,-5.2%,1.1%,i,2.7,?
O=C(c1ccc(Cl)cc1)N1CCN(c2ccc(F)cc2)CC1,13.6,-6.6%,4.6%,16.4µM*,4.7,i
CCOc1ccc(-n2c(=O)c3c(C)c(C)sc3n(CC(=O)N3CCC(C)CC3)c2=O)cc1,.,.,.,i,.,i
COc1cc(/C=N/Nc2nncn2/N=C/c2ccc(O)c(OC)c2)ccc1O,6.3,-0.1%,-4.6%,23.1µM*,-18.5,i
CCN(C(=O)COC(=O)c1cc(-c2cccc3ccccc23)nc2ccccc12)C1CCS(=O)(=O)C1 (stereo not drawn),-14.9,10.7%,4.4%,18.4µM*,5.3,i
CCOc1ccc(C(=O)Nc2nnc(C3=COCCO3)o2)cc1,-7.5,1.1%,10.9%,?,-19.4,0.0012µM*
O=C1NC(Cc2ccc(O)cc2)c2nc3cc(F)ccc3c(=O)n2-c2cc3ccccc3cc21 (stereo not drawn),-28.1,.,.,?,15.7,14.6µM*
COc1cccc(/C(O)=C/c2nc3ccc(C(=O)NCCc4ccc(Cl)cc4)cc3[nH]c2=O)c1,-11.2,11.6µM*,8.2µM*,?,-2.6,20.6µM*
CC1(C)Cc2c(C#N)c(SCCOc3ccccc3)nc(N3CCOCC3)c2CO1,-85.4*,-0.3%,26.5%,?,-2.5,i
O=C1C2=C(Nc3ccccc3SC2c2ccco2)c2ccccc21 (stereo not drawn),-5.1,6.2%,16.4µM*,i,-0.4,i
Cc1onc(C(=O)Nc2cccc(C(F)(F)F)c2)c1[N+](=O)[O-],0.5,12.9%,?,i,31.9,i
CCOC(=O)C(NC(=O)c1cccc(Cl)c1)(OCc1ccccc1)C(F)(F)F (stereo not drawn),9.2,3.0%,-1.2%,?,-5.1,i

# Screening data as filed in PubChem BioAssay.
